# An excerpt weighted towards active compounds, which were near 4.6% of everything screened.
# D1 PAM: human D1 dopamine receptor positive modulation | HEK293 TREx D1 cells, calcium flux, dopamine EC20 potentiation | potentiation, % at 10 µM | hit rate 0.036% among 360,000 | AID 504651; in the data active = potentiation above about 30%; also: 0% is about no effect
# Target sequence (P21728 whole entry, looked up): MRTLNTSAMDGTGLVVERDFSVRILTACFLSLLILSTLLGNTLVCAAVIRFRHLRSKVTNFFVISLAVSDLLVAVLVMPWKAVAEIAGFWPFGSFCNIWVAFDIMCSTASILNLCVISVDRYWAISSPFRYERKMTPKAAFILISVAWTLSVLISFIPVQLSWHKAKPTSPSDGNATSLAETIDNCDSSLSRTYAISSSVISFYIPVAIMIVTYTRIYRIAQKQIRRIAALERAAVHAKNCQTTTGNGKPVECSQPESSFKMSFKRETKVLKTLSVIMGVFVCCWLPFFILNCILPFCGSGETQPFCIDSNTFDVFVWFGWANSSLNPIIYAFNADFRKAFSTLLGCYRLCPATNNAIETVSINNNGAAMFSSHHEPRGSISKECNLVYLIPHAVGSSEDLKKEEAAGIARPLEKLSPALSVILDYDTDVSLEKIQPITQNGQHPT
# D1 ag: human D1 receptor agonism; P21728; HEK293 T-REx D1 cells, calcium flux, agonist mode; activation, % at 2 µM; hit rate 1% among 360,000; AID 504660; also: 0% is about no effect
#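 Agonism was scored from calcium flux recorded over 180 s (1 read/s) after pintool compound addition, following a 10-cycle baseline. Cells were inducible force-coupled HEK293 TREx D1, plated overnight at 30 C and loaded with no-wash calcium dye.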
# D1 antagonist: human D1 dopamine receptor antagonism. P21728. HEK293 TREx D1 cells, calcium flux, dopamine EC80; stronger effect = lower value. activity change, negative = inhibition, % at 10 µM. hit rate 3.2% among 360,000. AID 504652; in the data active = activity change below about -30%; also: % is scaled to controls: 0 for no effect and ±100 for the full control effect
#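 Calcium flux readout: force-coupled, inducible Hek293 Trex D1 line, cells induced overnight at 30 C with tetracycline, dye-loaded 30–90 min at RT. Antagonism scored against EC80 dopamine challenge given 180 s after compound.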
# TRHR ag: TRH receptor (human) agonism | P34981 | TRHR cells, calcium flux fluo-8, FDSS agonist mode | activation, % at 2 µM | hit rate 0.18% among 360,000; also: 0% is about no effect
#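 Fluo-8-loaded TRHR cells; 10 s baseline, compound added, kinetic Ca2+ fluorescence read 1/s, agonist mode.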
# TRHR enhancer: TRH receptor (human) allosteric enhancement. P34981. TRHR cells, fluo-8 calcium fluorescence, EC20 TRH enhancement. enhancement, % at 2 µM. hit rate 0.66% among 360,000; in the data active = enhancement above about 30%; also: 0% is about no effect
#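 Enhancer read-out: after compound pinning and an initial kinetic agonist-mode read, an EC20 of TRH (10 nM final) was injected and fluo-8 calcium signal (Ex 480/Em 530) followed at 1 s/cycle for 100 cycles in TRHR-expressing cells.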
# Active calls of the source: *; x = no result shown; ! = not confirmed by another sample. Rule as the data show it, unless noted: active = activation above about 30%; inactive = the rest.
SMILES,D1 PAM,D1 ag,D1 antagonist,TRHR ag,TRHR enhancer
CC(=O)c1c(C)nc2ccc(Br)cc2c1-c1ccccc1,0.6,1.4,-3.9,-1.7,-9.4
Cc1[nH]c2ccccc2c1/C=N/NC(=O)c1cc(-c2cccs2)[nH]n1,-13.4,-0.5,-31.3*,0.0,4.0
O=C(CCc1nc(-c2ccccc2)no1)Nc1cc(C(F)(F)F)ccc1Cl,5.7,60.9*,14.0,-0.2,0.0
O=c1c(S(=O)(=O)c2ccccc2)cn(Cc2ccc(F)cc2)c2cc(N3CCCCC3)c(F)cc12,-1.1,2.0,-44.2*,-0.5,-2.7
COc1cccc(C2=CC(c3ccc(N(C)C)cc3)n3nnnc3N2)c1 (centres undefined),-12.4,2.8,-35.6*,1.0,-0.1
COc1ccc(N2CCN(CCCNC(=O)C3COc4ccccc4C3)CC2)cc1 (centres undefined),-0.8,13.1,-18.7,0.1,7.6
CCOc1cccc(-c2cc(C(=O)Nc3ccon3)c3ccccc3n2)c1,-2.2,-1.7,-4.7,0.3,1.7
NC(=O)c1c(NC(=O)CN2CCCC2)sc2c1CCCC2,1.3,-2.6,-17.8,-0.5,2.4
CN1C(=O)c2ccccc2Sc2ccc(NC(=O)NCc3ccc(Cl)cc3)cc21,-1.8,-1.2,1.8,0.2,2.9
O=C(Cc1cc(=O)[nH][nH]1)N/N=C/C(Cl)=C/c1ccccc1,1.9,31.2*!,0.8,-0.3,-0.4
CC(C)(C)OC(=O)N1CCC(c2c(C(=O)Nc3ccc4c(c3)OCCO4)cnn2-c2ccccc2)CC1,-7.8,1.6,-30.3*,-0.1,6.3
CN(C)c1cccc(C(=O)N2CCC(c3ccncc3)CC2)c1,-2.5,8.0,2.9,0.6,0.8
CCCOc1ccccc1C1C(C(=O)Nc2ccccc2)=C(C)Nc2nnnn21 (centres undefined),-7.3,39.0*,5.3,-0.7,48.9*
CSc1ccc(-c2nc3c(C)cccn3c2Nc2ccc3c(c2)OCCO3)cc1,5.8,0.6,10.7,-0.6,6.5
CCOc1cc(/C=N\NC(=O)c2ccc(NC(=O)C(C)(C)C)cc2)ccc1OC(=O)c1ccc(C)cc1,-3.1,1.1,13.5,0.4,1.0
CCOc1ccccc1N1CCN(Cc2ccc(Br)s2)CC1,-2.4,4.0,4.1,-0.1,-3.1
CSc1ccc(S(=O)(=O)Nc2ccc3c(c2)OCCO3)cc1,-2.6,12.7,-30.1*,-0.2,-3.6
COc1ccc(Nc2cc(C)nc(NCc3ccccc3)n2)cc1,-2.8,17.8,1.2,-0.7,-0.3
COc1ccc(-c2cn(-c3ccccc3)c3[n+]2CCS3)cc1,-7.2,2.3,-53.0*!,0.4,2.1
CC1=Nc2cc(C(=O)NC(C)C)ccc2Sc2ccc(C)cc21,0.1,5.7,4.0,0.1,0.5
Cc1c(N(C)C)nc2ccccc2c1N,-1.6,2.1,-8.5,1.2,-2.3
CCS(=O)(=O)N1CCC(C(=O)NCCCN2CCN(c3ccccc3F)CC2)CC1,-12.6,0.1,-75.2*,-0.3,-2.2
Cc1cc(C)n2ncc(C(=O)O)c2n1,-3.5,-1.5,-46.0*,-0.2,1.5
CNC(=O)c1cc(S(=O)(=O)N2CC(C)OC(C)C2)ccc1N1CCCCC1 (centres undefined),-1.7,3.2,-0.4,-0.2,40.8*
Cn1c(=NC(=O)C2CC2)sc2cccc(F)c21,-6.5,2.9,-40.5*,-0.3,1.0
SMILES,D1 PAM,D1 ag,D1 antagonist,TRHR ag,TRHR enhancer
COc1ccc(/C=c2\s/c(=C/C(=O)c3ccc(C)cc3)[nH]c2=O)cc1OC,-6.3,64.3*,-6.4,36.1*,7.0
CCc1cccc(NC(=O)CC2Oc3ccc(C)cc3NC2=O)c1 (centres undefined),-0.9,0.0,-12.2,-0.4,-7.1
N#C/C(=N\Nc1ccc(Cl)cc1)C(N)=S,-3.0,30.3*,-14.6,3.3,-4.6
Cc1cc(C(=O)N/N=C/c2c(C)[nH]c3ccccc23)n[nH]1,1.1,2.7,-20.4,-0.6,0.7
CC(=O)C1=C(O)C(=O)N(c2cccc(C(=O)O)c2)C1c1ccccc1F (centres undefined),4.3,2.9,-87.1*,-0.5,-4.4
CCOC(=O)c1ccc(COC(=O)CNS(=O)(=O)c2ccccc2)cc1,-7.0,-0.5,-33.1*,-3.6,-26.6
N#Cc1nc(Cc2cccc3ccccc23)oc1NCCCn1ccnc1,-5.9,9.0,7.4,0.0,4.1
O=C(Nc1cccc(-c2ccc(N3CCCCC3)nn2)c1)C(F)(F)F,-11.4,12.2,-32.8*,-0.6,3.4
COc1ccc(-n2c(NCCN(C)C)nc3sc4c(c3c2=O)CCCCC4)cc1,-4.3,56.0*,2.0,2.0,1.0
COc1ccc2c(Sc3ccccc3)c(C(=O)N3CCC(C)CC3)[nH]c2c1,3.3,1.4,5.6,-0.1,0.5
COc1ccc(CNC(=O)c2cc3cc(C)ccc3n2C)cc1,-1.8,-1.0,-8.5,0.1,-1.1
Cn1c(=O)c2c(nc(NCCCO)n2CCc2ccccc2)n(C)c1=O,2.1,1.0,1.8,-0.2,6.0
N#CC1=C(N)Oc2ccc3ccc(O)cc3c2C1c1cccnc1 (centres undefined),-7.4,1.3,-76.0*,-0.4,1.7
COc1ccc(CCC(=O)NCCc2ccc(OC)c(OC)c2)cc1,-9.9,4.5,-6.7,-1.1,8.2
Oc1[nH]c2ccccc2c1N=Nc1ccccc1F,-6.3,38.7*,-2.4,8.5,-2.8
CC(C)Oc1ccc(CNC(=O)CCCn2c(=O)c3cccn3c3ccccc32)cc1,-2.5,6.6,-19.3,-0.2,-3.3
COc1ccc2ncc3c(-c4ccccc4)nn(-c4ccc(C)c(C)c4)c3c2c1,-0.7,-2.4,-3.9,-0.6,14.1
OC(CN1CCCCC1)CN1CCCCC1,-1.9,2.9,4.4,0.2,10.5
O=C(Nc1ccc2c(c1)OCO2)c1cc2nc(C3CC3)cc(C(F)(F)F)n2n1,2.0,0.8,4.4,0.5,-3.3
COC(=O)NC(=S)Nc1ccc(Oc2ccc(Cl)cc2)c(Cl)c1,-5.2,6.1,-35.4*,-0.5,0.0
CC1(C)CC(=NO)CC(C)(C)N1,0.8,2.9,-32.2*,-0.1,3.3
COc1cc(OC)cc(C(=O)Nc2ccc(CN3CCCCC3)cc2)c1,-3.6,0.6,-6.6,0.1,15.5
Cc1cccc(N(C)S(=O)(=O)c2cc3[nH]c(=O)c(=O)[nH]c3cc2C)c1,-1.6,0.1,1.2,0.5,13.2
CCN(C(=O)Cn1cc(C(=O)c2ccc(F)cc2)c(=O)c2ccc(C)nc21)c1cccc(C)c1,-0.5,1.8,1.6,1.2,-2.8

# Bioassay records as filed in PubChem.
